# High-throughput results deposited in PubChem by Broad Institute.
# The list is not random: actives were taken first. Their share in the collection is about 1.7%.
# Vif imaging: HIV Vif self-association inhibitors, primary screen, imaging, HEK293T, single point | HEK293T cells, Vif self-association by quenched fluorescence, 24 h | inhibition, % at 7.49 µM | 340,000 compounds, 0.35% hits | AID 602346, 2012; in the data active = inhibition above about 50%, passing the limit was not always enough
# F508del corr: F508del CFTR correction, initial screen, CFBE line, single point; CFBE cells, YFP halide quenching; stimulated with forskolin plus potentiator P3; % fluorescence drop versus neutral controls; activity (quench increase), % at 7.58 µM; 350,000 compounds, 0.36% hits; AID 720511, 2013;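 active = mean added fluorescence quench of at least 8% versus neutral control, with both replicates also reaching 8%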;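 also: cells transiently co-express mutant CFTR-F508del with the halide-sensitive YFP; corrector assay measuring rescue of mutant channel to the surface after 24 h compound exposure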
# FGF22 binding: binders of human FGF22 protein, primary screen, FGF22 synaptogenesis inhibitor project, biophysical, thermal shift, single point; Fibroblast growth factor 22 (Homo sapiens), Q9HCT0; recombinant FGF22 thermal shift, SYPRO orange fluorescence; percent of sucrose octasulfate shift, DMSO zero; activity (Tm shift, normalised), % at 9.99 µM; 340,000 compounds, 1.5% hits; AID 651658, 2012;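 active = mean Tm shift, scaled 0 neutral to 100 positive control, at about 1.3% or above, every replicate too, limit read from the data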
# Target sequence (Q9HCT0 whole entry, looked up): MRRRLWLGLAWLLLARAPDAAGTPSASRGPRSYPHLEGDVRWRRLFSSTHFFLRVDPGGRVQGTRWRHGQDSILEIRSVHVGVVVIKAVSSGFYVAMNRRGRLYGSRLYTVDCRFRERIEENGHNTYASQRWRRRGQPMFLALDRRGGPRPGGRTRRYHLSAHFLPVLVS
# * hit, by the source's call; i = inactive; ? = inconclusive; . = not tested or not shown; + = active, no number.
SMILES,Vif imaging,F508del corr,FGF22 binding
O=C(COC(=O)CSCc1ccccc1)NCc1ccccc1,-0.7,3.5,43.4*
CCCNC(=O)C[C@@H]1CC[C@@H]2[C@H](COc3ccc(NC(=O)c4cccc(C(F)(F)F)c4)cc3C(=O)N2C)O1,.,1.3,-0.3
C[C@H]1CN([C@@H](C)CO)C(=O)Cc2cc(N(C)C)ccc2O[C@H]1CN(C)Cc1ccccc1,.,-0.9,-0.3
CC1Oc2ccccc2N(CC(=O)Nc2ccc3c(c2)OCO3)C1=O (configuration not stated),-5.4,.,.
COCCNC(=O)/C(C#N)=C/c1ccc2c(c1)OCO2,0.5,-2.2,43.6*
CCNC(=O)[C@H]1O[C@@H](n2cnc3c(N)nc(NCCc4ccc(CCC(=O)O)cc4)nc32)[C@H](O)[C@@H]1O,63.2*,-0.6,-0.1
O=C(c1cc(-c2ccccc2Cl)nc2ccccc12)N1CCC1,?,3.5,0.2
CNC[C@@H]1Oc2c(NS(=O)(=O)c3ccc(OC)cc3)cccc2C(=O)N([C@H](C)CO)C[C@H]1C,.,-2.2,.
COc1ccc2c3c([nH]c2c1)[C@@H](CO)N(C(=O)C1CC1)CC31CCN(S(C)(=O)=O)CC1,.,-0.7,0.1
COc1cccc(-c2ccc3c(c2)O[C@H](CN(C)Cc2ccncc2)[C@H](C)CN([C@@H](C)CO)S3(=O)=O)c1,.,4.2,-0.6
C/C(=N/NC(=O)CNC(=O)c1cccnc1)c1ccc(Cl)cc1,-4.8,-0.4,-0.2
CN1CCC(=NNC(=O)C(=O)Nc2ccc(F)cc2)CC1,11.9,0.8,0.0
Cc1ccc(-c2cn3nc(-c4ccccc4)c(-c4ccccc4)nc3n2)cc1,i,0.9,-0.2
O=C(CCl)Nc1ccccc1C(=O)NCc1ccccc1,-1.3,-0.7,43.0*
CCOc1ccc(NC(=O)COc2ccc(-n3cnnn3)cc2)cc1,6.9,-1.4,0.1
Cc1ccc(S(=O)(=O)Nc2ccc3c(c2)C(=O)N([C@@H](C)CO)C[C@H](C)[C@H](CN(C)C(=O)c2ccccc2)OCCCC[C@@H](C)O3)cc1,.,1.1,.
COc1cc([C@@H]2c3cc4c(cc3[C@H](O)[C@H]3COC(=O)[C@H]23)OCO4)cc(OC)c1OC,+,-0.6,-0.1
CC1(c2ccccc2)NC(=O)N(N)C1=O (configuration not stated),-6.3,-2.2,43.0*
CCOC(=O)c1nn(C)c2[nH]c(=O)n(C)c(=O)c12,-1.5,-0.3,43.8*
O=C(CSc1nc2ccccc2c(=O)[nH]1)c1ccccc1,-2.6,1.9,0.2
CCOC(=O)C(Cc1ccnc2ccccc12)=NO,-3.7,2.3,0.2
COc1ccc(NC(=O)Nc2ccc3c(c2)C(=O)N([C@H](C)CO)C[C@@H](C)[C@H](CN(C)S(=O)(=O)c2cn(C)cn2)OCCCC[C@@H](C)O3)cc1,.,-2.0,0.3
O=C(O)c1ccc2c(=O)n3c(nc2c1)/C(=C/c1ccc(C(F)(F)F)cc1)CC3,-5.6,-0.2,0.3
CCCC(=O)Nc1ccc2c(c1)OC[C@@H](C)N(Cc1ccc(F)cc1)C[C@@H](C)[C@@H](OC)CN(C)C2=O,.,-0.9,-0.1
O=C(C[C@H]1C[C@@H]2c3cc(NC(=O)c4ccc5c(c4)OCO5)ccc3O[C@@H]2[C@H](CO)O1)NCc1ccc(Cl)cc1,.,-1.1,-0.2
SMILES,Vif imaging,F508del corr,FGF22 binding
Cc1noc(C)c1NC(=O)N[C@@H]1CC[C@@H](CC(=O)NCCCN(C)C)O[C@@H]1CO,.,0.3,-0.1
O=C(C[C@@H]1CC[C@@H](NC(=O)Cc2ccccn2)[C@H](CO)O1)NCCCN1CCOCC1,.,1.0,-0.1
CCCNC(=O)N(C)C[C@@H]1Oc2cc(-c3ccc(C)cc3)ccc2S(=O)(=O)N([C@H](C)CO)C[C@@H]1C,.,0.1,0.2
CCCNC(=O)C[C@@H]1CC[C@H]2[C@@H](COC[C@H](O)CN2Cc2ccncc2)O1,.,0.7,0.0
CN1CCC(OC2c3ccccc3CCc3ccccc32)CC1,8.1,1.6,-0.3
COc1ccc(-c2nn(CCC(=O)O)cc2CCC(=O)O)cc1,-10.4,.,.
CCN1C(=O)C(CC(=O)Nc2ccc(OC)cc2)N(CCc2ccccc2)C1=S (configuration not stated),8.7,-4.4,-0.5
CN1c2ccc(-c3cccc(C#N)c3)cc2[C@H]2[C@H](CCN2S(=O)(=O)c2ccccc2F)[C@H]1CO,.,0.5,-0.3
CCn1cc(/C=N\NC(=O)c2c[nH]c3ccccc23)c(C)n1,0.1,.,.
O=C(C[C@@H]1CC[C@@H](NC(=O)c2ccc3c(c2)OCO3)[C@H](CO)O1)NC1Cc2ccccc2C1,.,-0.6,0.0
CCCNC(=O)N1C[C@@H](O)COC[C@H]2O[C@H](CC(=O)N[C@H]3CCN(Cc4ccccc4)C3)CC[C@@H]21,.,-2.2,-0.4
C[C@H](O)C#Cc1ccc2c(c1)O[C@H](CN(C)C(=O)C1CC1)[C@@H](C)CN([C@@H](C)CO)S2(=O)=O,.,5.4,-0.2
C[C@@H]1CN([C@H](C)CO)C(=O)c2cc(NS(=O)(=O)c3cn(C)cn3)ccc2O[C@@H](C)CCCCO[C@@H]1CN(C)S(C)(=O)=O,.,-2.7,-0.4
O=C(O)c1ccc(N2C(=O)c3ccccc3C2=O)cc1[N+](=O)[O-],2.9,0.1,43.4*
CNC[C@H]1Oc2ccc(NC(=O)Nc3cccc4ccccc34)cc2C(=O)N([C@H](C)CO)C[C@H]1C,.,-2.7,-0.4
CC1Oc2ccccc2N(CC(=O)NCc2ccc3c(c2)OCO3)C1=O (configuration not stated),-3.7,2.9,43.2*
CO[C@@H]1CN(C)C(=O)c2cc(NC(=O)Nc3ccccc3)ccc2OC[C@H](C)N(C(C)=O)C[C@@H]1C,.,1.3,0.0
C=CCn1c(=O)/c(=C\c2ccsc2)s/c1=C(/C#N)C(=O)NCCN1CCOCC1,16.4,.,.
OCC1CCCN(Cc2cn(Cc3ccccc3)nc2-c2cc3ccccc3o2)C1 (configuration not stated),8.1,2.1,43.0*
Cc1ccc(S(=O)(=O)N(C)C[C@@H]2Oc3ccc(NC(=O)Cn4cnnn4)cc3CC(=O)N([C@@H](C)CO)C[C@H]2C)cc1,.,-0.8,0.0
COc1ccc(OC)c(NC(=O)COC(=O)c2ccc(S(=O)(=O)N3CCCCC3)cc2)c1,31.4,-6.4,44.7*
CO[C@@H]1CN(C)C(=O)c2ccc(NC(=O)c3ccccc3F)cc2OC[C@@H](C)N(C(=O)c2ccccc2F)C[C@@H]1C,.,0.5,0.1
CCSC(=O)N1c2ccc(OC)cc2C=CC1C#N (configuration not stated),9.1,15.3*,-0.1
CC1(Cc2ccc(F)cc2)C(=O)Nc2c(Cl)ccc(Cl)c21 (configuration not stated),-9.6,8.8*,-0.1
C=CC(C)(O)CCCC(C)CCCC(C)CCCC(C)C (configuration not stated),159.6*,1.7,0.2
CS(=O)(=O)N1[C@H](C#N)[C@H](c2ccccc2-c2ccccc2F)[C@@H]1CO,.,0.7,.
C[C@@H]1CCCCO[C@H](CN(C)S(=O)(=O)c2ccc(F)cc2)[C@@H](C)CN([C@H](C)CO)C(=O)c2cc(NC(=O)CCCN(C)C)ccc2O1,.,-1.7,0.0
NS(=O)(=O)c1ccc(NC(=S)NCCc2ccccc2)cc1,1.8,0.5,2.2*
CC(C)Cn1c(N)c(C(=O)COC(=O)c2ccc([N+](=O)[O-])o2)c(=O)n(C)c1=O,-3.4,-1.9,43.0*
